Source: PubChem
FBPA Giardia inh – blocks Giardia fructose-bisphosphate aldolase activity; AID 2451; A8B2U2; Potency, µM (doses to about 59.6 µM), for the others: top-dose activity, negative = inhibition, usual class: inhibitors; purified Giardia FBPA; hit rate 0.71% among 290,000; note: potency is the fitted concentration of half-maximal effect; % is set by controls: 0 for no effect and ±100 for the full control effect; nearly all actives have a fitted effect of over 55% in size
Target sequence (A8B2U2 whole entry, looked up): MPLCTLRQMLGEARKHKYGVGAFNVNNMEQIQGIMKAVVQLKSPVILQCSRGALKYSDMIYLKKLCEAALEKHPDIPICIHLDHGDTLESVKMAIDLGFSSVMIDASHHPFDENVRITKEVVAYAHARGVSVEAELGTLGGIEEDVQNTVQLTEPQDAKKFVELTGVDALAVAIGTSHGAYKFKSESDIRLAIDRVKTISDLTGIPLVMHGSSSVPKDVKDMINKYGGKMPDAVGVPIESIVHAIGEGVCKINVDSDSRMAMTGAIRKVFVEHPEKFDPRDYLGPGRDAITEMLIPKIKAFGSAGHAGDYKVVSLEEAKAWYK
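Giardia FBPA (40 nM reagent) was preincubated 10 min at RT with compound (up to 57.5 uM final), then substrate plus GAPDH/TPI/NAD/arsenate coupling system with diaphorase/resazurin was added; resorufin fluorescence (525/598 nm) was read after 20 min.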
NS1 inh – blocks influenza NS1 protein function | Potency, µM (doses to about 46.1 µM), without a hit: top-dose activity, positive = more growth | hit rate 0.4% among 270,000; calls by dose curve; note: potency is the fitted concentration of half-maximal effect; actives are rising curves; nearly all actives have a fitted effect of over 50% in size
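S. cerevisiae expressing influenza A NS1, grown in glucose, washed, then diluted 1:100 into pH 6.0 -URA galactose medium with 23 nl compound. Growth recovery read as OD600; NS1-free strain serves as control.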
Sm TGR inh – blocks Schistosoma mansoni thioredoxin glutathione reductase; Q962Y6; purified TGR, DTNB reduction, TNB absorbance 405 nm; AID 485364; hit rate 3% among 360,000; Potency, µM (highest dose often 114 µM), for inactives: top-dose activity change, negative = inhibition, hits mostly inhibitors; note: potency is the fitted concentration of half-maximal effect; % is set by controls: 0 for no effect and ±100 for the full control effect; nearly all actives have a fitted effect of over 60% in size
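First, TGR (20 nM dispensed) and NADPH were mixed with compound. Second, a 15 min room-temperature incubation followed. Third, further NADPH and then DTNB were added to start the reaction. Finally, TNB absorbance was monitored kinetically.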
TbPYK inhibitor – T. brucei pyruvate kinase inhibition. Q57TT1. TbPYK enzyme, Kinase-Glo Plus ATP luminescence, 45 min. Potency, µM (series often up to 76.8 µM), inactives show top-dose activity, negative = inhibition, most hits filed as inhibitors. hit rate 0.12% among 410,000. AID 624173; note: potency is the fitted concentration of half-maximal effect; % is set by controls: 0 for no effect and ±100 for the full control effect; nearly all actives have a fitted effect of over 50% in size
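Enzyme and substrate buffer are dispensed first and compound is pin-transferred. ADP at 130 uM final then starts the reaction, which runs 45 min at room temperature. Detection reagent is added for 10 min before luminescence is imaged.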
LmPK inh – LmPK (Leishmania mexicana) enzyme inhibition. Potency, µM (top dose mostly 57.5 µM), for inactives: top-dose activity change, negative = inhibition, actives largely listed as inhibitors. hit rate 0.37% among 290,000. purified LmPK, Kinase-Glo ATP luminescence, 1 h; note: potency is the fitted concentration of half-maximal effect; % is set by controls: 0 for no effect and ±100 for the full control effect
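Pyruvate kinase activity monitored as ATP production (luciferase luminescence). Conditions: 0.1 nM enzyme, 0.5 mM PEP, 0.1 mM ADP, 1 h, RT; normalized against uninhibited and no-enzyme wells.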
RE007 growth inh – less growth of the S. pombe RE007 Vpr strain; Potency, µM (series often up to 92.2 µM), for inactives: top-dose activity change, negative = less growth, usual class: inhibitors; S. pombe RE007 Vpr strain, BacTiter-Glo ATP luminescence, 24 h; hit rate 0.21% among 360,000; AID 651644; active = well fitted falling curve with a large enough effect; inconclusive = small, poorly fitted or top-dose-only effect; inactive = no such curve, though single readings can be large or run the other way; note: potency is the fitted concentration of half-maximal effect; % is set by controls: 0 for no effect and ±100 for the full control effect; nearly all actives have a fitted effect of over 50% in size
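Fission yeast RE007 carrying one integrated HIV-1 vpr copy, seeded at OD 0.01 in PMG+AL medium with 23 nL pinned compound. Grown 24 h at 30 degrees; viability read by BacTiter-Glo luminescence after 5 min.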
NS1 inh valid – influenza NS1 function inhibition validation; shares compounds with NS1 inh; influenza NS1 function cell assay, 15-point titration; activity change, negative = inhibition, % at 32.9 µM; 1,400 tested, under 10 active; calls by dose curve; note: 0% is about no effect
PR8 titer – reduces influenza A/PR/8/34 replication in MDCK cells; AID 504647; hit rate 30% among 95; shares compounds with NS1 inh; virus titer (log TCID50), log10 TCID50 at 5 µM; MDCK infected influenza A/PR/8/34, virus titer TCID50; hits give low values; call rule not given here
The depositor's hits bear a star; ? = inconclusive; / = not tested or not shown; [ ] = remark or other dose. This is a sample that favours compounds with a hit; in the whole collection about 3.5% have one here. Unless noted, calls come from the whole dose curve; as a rule, active = well fitted curve in the direction sought with a large enough effect; inconclusive = small, poorly fitted or top-dose-only effect, or another doubt; inactive = no such curve, though single readings can be large; an effect the other way counts as inactive or inconclusive.

SMILES	FBPA Giardia inh	NS1 inh	Sm TGR inh	TbPYK inhibitor	LmPK inh	RE007 growth inh	NS1 inh valid	others
O=C(NC1CCCc2ccccc21)c1cccc(S(=O)(=O)N2CCN(c3ccccc3)CC2)c1 (stereo not drawn)	-1%	11µM*	0%	4%	9%	-8%	6
COc1ccc(CCCc2n[nH]c(=S)o2)cc1	-13%	/	0%	?	-4%	13%	/
CCC(C)NC(=O)c1c(N)n(/N=C/c2ccccn2)c2nc3ccccc3nc12 (stereo not drawn)	1%	11µM*	-6%	5%	0%	3%	?
Cn1c(SCC(=O)Nc2cccc3ccccc23)nc(O)cc1=O	5%	3.5µM*	15%	-6%	3%	12%	24
Cc1ccsc1/C=C(\C(=O)c1ccc(OC(C)C)cc1)c1nc2ccccc2o1	6%	14µM*	6%	-1%	6%	-6%	-29
CCN(CC)C(=O)C1=CC(c2ccc3c(c2)OCO3)=NS(=O)(=O)N1C	/	/	-5%	3%	/	/	/
Cc1ccc(NC(=O)CCC(=O)N/N=C/c2coc3ccccc3c2=O)cc1	0%	5.6µM*	-1%	1%	4%	-4%	-18
COc1ccc(-n2ccnc(NCCc3ccc(S(N)(=O)=O)cc3)c2=O)cc1	/	/	-2%	3%	/	/	/
COc1ccc2nc(C(F)(F)C(F)(F)F)c(C#N)c(N)c2c1	-2%	7.9µM*	17%	14%	12%	12%	16
COc1ccc(C)cc1NC(=O)c1noc2c1CSc1ccccc1-2	/	/	9%	1%	/	/	/
CCOc1cc(/C=N/NC(=O)COc2ccc(Cl)cc2)ccc1OS(=O)(=O)c1ccccc1	34%	2µM*	10%	-2%	-5%	7%	?	PR8 titer=7.7
CCOC(=O)C1(C)NC(c2cccs2)C2C(=O)N(c3ccc(C)cc3)C(=O)C21 (stereo not drawn)	5%	/	-5%	-1%	-7%	2%	/
COc1ccc(Br)c(/C=N/NC(=O)COc2ccc(-c3ccccc3)cc2)c1	1%	?	4%	-8%	6%	14%	-12
Cc1ccc(C(=O)N/N=C\c2ccc(-c3ccc([N+](=O)[O-])cc3)o2)cn1	3%	-7%	0%	-5%	4%	0%	/
O=C(Cc1c[nH]c2ccccc12)Nc1nc2ccccc2[nH]1	-8%	11µM*	-10%	-1%	2%	1%	-1
O=C(/C=C/c1ccc(-c2ccccc2)o1)c1ccccc1	-25%	-4%	?	-1%	-20%	-1%	/
COCCNC(=O)CN1C(=O)COc2ccc(S(=O)(=O)N3CCOCC3)cc21	/	/	-2%	0%	/	/	/
CCOC(=O)C1CCN(C(=O)CSc2ccccc2)CC1	2%	11µM*	-33%	-17%	-8%	4%	17
O=C(N/N=C/C=C\c1ccccc1[N+](=O)[O-])c1cc(-c2ccccc2)nc2ccccc12	1%	7.1µM*	-2%	-5%	-1%	12%	11
CCC1S/C(=N/N=C/c2ccco2)N(Cc2ccc(F)cc2)C1=O (stereo not drawn)	-4%	0%	?	-2%	0%	-4%	/
Cc1cc(C)n(C)c(=O)c1C#N	2%	/	-4%	2%	-4%	-10%	/
Cc1ccc(C2(C)NC(=O)N(CC(=O)NCCC3=CCCCC3)C2=O)cc1 (stereo not drawn)	5%	11µM*	-6%	-1%	3%	-11%	14
CN(C)S(=O)(=O)c1ccc(Cl)c(NC(=O)COC(=O)/C=C/c2ccc(S(=O)(=O)N3CCOCC3)cc2)c1	4%	20µM*	-2%	5%	2%	14%	?
CC1=NN=C(c2ccc(N)cc2)c2cc3c(cc2C1)OCO3	?	35µM*	-20%	0%	/	-1%	11
CNC(=O)Cn1cc(S(=O)(=O)Cc2ccccc2F)c2ccccc21	/	/	6%	3%[15.4 µM]	/	/	/
SMILES	FBPA Giardia inh	NS1 inh	Sm TGR inh	TbPYK inhibitor	LmPK inh	RE007 growth inh	NS1 inh valid	others
c1ccc(C(c2nnnn2Cc2ccco2)N2CCN(c3nc4ccccc4s3)CC2)cc1 (stereo not drawn)	-1%	13µM*	-17%	1%	7%	19%	-19
Cc1ccc(NC(=O)C2CCN(c3nc4ccccc4nc3C(F)(F)F)CC2)cc1F	/	/	12%	1%	/	/	/
Cc1ccc(OC(=O)c2ccc(C)c(C)c2)cn1	3%	-18%	2%	3%	-4%	-24%	/
O=C(/C=C/c1cccnc1)c1cccc(O)c1	-25%	?	28µM*	-8%	-6%	5%	?
O=C(Cc1ccsc1-c1ccccc1)NO	-23%	?	4%	-16%	-11%	5%	8
Cc1c(NC(=O)C2CCCN2S(=O)(=O)c2ccccc2)c(=O)n(-c2ccccc2)n1C (stereo not drawn)	1%	7.1µM*	4%	-8%	10%	4%	-10
COc1cc2[nH]c3c(Cl)ncnc3c2cc1OC	-26%	-6%	3%	-13%	-1%	5%	/
O=c1cc(O)c2sc3nc(-c4cccnc4)cc(C(F)(F)F)c3c2[nH]1	-13%	10µM*	0%	-14%	1%	-16%	18
Cc1ccc(-n2nnnc2SCC(=O)c2cc(C)n(-c3cc(C)on3)c2C)c(C)c1	-7%	?	-24%	-6%	4%	-16%	-15
CN(C)S(=O)(=O)c1ccc2oc(SCC(=O)NCC(F)(F)F)nc2c1	3%	10µM*	20%	-6%	0%	3%	3
Cc1ccc(C)c(N2CCN(C(=O)CCNC(=O)Cn3ccc4ccccc4c3=O)CC2)c1	3%	?	16%	1%	0%	-1%	3
COc1ccc(OC)c(NC(=O)CN(C)S(=O)(=O)c2ccc(C(=O)N3CCOCC3)s2)c1	/	/	-5%	1%	/	/	/
COc1cccc(-c2nc(CS(=O)(=O)CC(=O)NC3CC3)c(C)o2)c1	/	3%	?	1%	-10%	-3%	/
Cc1ccc(-n2ncc(C(=O)Nc3cc(Cl)cc(Cl)c3)c2C2CCNCC2)cc1C	9%	/	6%	4%	0%[11.5 µM]	20%	/
CN(C(=O)CSc1nc2ccc(NC(=O)COc3ccc(F)cc3)cc2s1)c1ccccc1	/	/	-2%	4%	/	/	/
